Inhibition data for 57 compounds are collected here from PubChem BioAssay AID2235 (The Scripps Research Institute Molecular Screening Center, 2010).

In all, about 320,000 compounds went through this assay and about 2,800 (0.88%) were called active. The sample as a whole holds a higher share of actives than the screen did. A number with no mark means an inactive call.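 Rule for the calls: active = inhibition above the mean inhibition of all tested compounds plus 3 SD, computed separately for each screening campaign (cut at about 15% in these data); inactive = the rest.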

What is called inhibition is the relative decrease from the control value, in per cent.

Sequence of Serine/threonine-protein phosphatase PP1-alpha catalytic subunit (Homo sapiens) (P62136 whole entry, looked up): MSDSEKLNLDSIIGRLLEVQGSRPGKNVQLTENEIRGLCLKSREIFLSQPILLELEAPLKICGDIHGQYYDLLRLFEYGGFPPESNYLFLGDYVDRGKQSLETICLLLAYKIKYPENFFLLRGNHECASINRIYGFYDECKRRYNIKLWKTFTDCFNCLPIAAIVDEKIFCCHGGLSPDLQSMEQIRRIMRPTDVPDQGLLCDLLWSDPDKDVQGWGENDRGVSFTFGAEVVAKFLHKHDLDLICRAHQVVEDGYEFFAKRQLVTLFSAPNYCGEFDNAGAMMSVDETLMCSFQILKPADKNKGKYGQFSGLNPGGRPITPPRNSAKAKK

This experiment has as its target Serine/threonine-protein phosphatase PP1-alpha catalytic subunit (Homo sapiens) (UniProt P62136). Put plainly: PP1-alpha phosphatase inhibitors, primary screen, counter-screen for PP5 inhibitor project, biochemical, fluorescence, OMFP substrate, single point (AID 2235). The following applies: purified PP1alpha, at 6.7 µM, stronger effect = higher value. For orientation: The purpose of a counterscreen is to sort out artefacts and off-target activity.
`COc1ccc(NC(=S)SC)cc1OC`: the inhibition is -7.31%.

Take `Cc1ccc(-c2noc(CSc3nnnn3-c3ccccc3)n2)cc1`: the inhibition was 0.28%. With `CC1CCCCN1C(=O)Cn1c(=O)oc2cc(S(=O)(=O)N3CCCCC3)ccc21` (configuration not stated) the figure was 5.73%.

In the case of `CCOc1cc(/C=C2/N=C(c3ccc(C(C)(C)C)cc3)OC2=O)cc(Cl)c1OS(C)(=O)=O`, the inhibition is 16% (active). With `c1ccc(-c2nccc(-c3ccc(-n4cnc5ccccc54)cc3)n2)nc1` the figure was 44.6% (active); with `O=C(CN1CCN(Cc2ccccc2)CC1)NC(c1ccccc1)c1ccccc1`, 10.6%.

For `Cc1cc(S(=O)(=O)NC2CCCC2)ccc1-n1cnnn1`, the inhibition was 3.65%. With `COc1ccc(NS(=O)(=O)c2ccc(C)c(C(=O)NCC(c3cccs3)N3CCOCC3)c2)cc1` (configuration not stated) the figure was -0.23%; with `CCc1ccc(CNC(=O)C2CCN(c3nnc(C)c4c(C)n(-c5ccc(C)cc5)nc34)CC2)cc1`, 16.5% (active); with `CSc1ccc(/C=N/NC(=O)c2cccc(Cl)c2)cc1`, -0.88%. With `O=S(=O)(NN=C1CCCCCCC1)c1ccc(Br)cc1`, the inhibition was -0.57%. With `CN(CC(=O)Nc1ccc(Cl)cc1)C(=O)CNC(=O)c1ccc2ccccc2c1` the figure was -2.18%.

With `O=C(Cn1cc(-c2nnnn2-c2ccc(Cl)cc2)c(=O)c2ccccc21)c1ccccc1`, the inhibition was 1.68%. As for `CN(C)CCNC(=O)c1[nH]nc2c1CCc1ccccc1-2`, the inhibition was -1.2%. With `Cc1nc2c(C(=O)NCc3ccc4c(c3)OCO4)c[nH]n2c(=O)c1Cc1ccccc1F` the figure was 42.6% (active).

Regarding `COc1ccc(C2CC(c3cccs3)=NN2C(=O)CCC(=O)O)cc1OC` (configuration not stated), the inhibition was 0.57%.

For `CC(=O)[C@@]12O[C@@H]1C[C@H]1[C@@H]3CC[C@H]4C[C@@H](O)CC[C@]4(C)[C@H]3CC[C@@]12C`, the inhibition was 0.47%. With `Cn1c(=N)n(CC(O)c2cccs2)c2ccccc21` (configuration not stated) the figure was 2.31%; with `Cc1cc(C)nc(-n2ncc3c2CC(c2ccc(C(C)C)cc2)CC3=O)n1` (configuration not stated), 15.3% (active); with `Cc1ccc(C)c(NC(=O)CSc2nc3c(oc4ccccc43)c(=O)n2-c2ccccc2)c1`, 10.1%. In the case of `COc1cccc(C2Nc3cccc4cccc(c34)N2)c1`, the inhibition is 3.61%. As to `Cc1noc(C)c1S(=O)(=O)NCCc1ccc(S(N)(=O)=O)cc1`, the inhibition is -1.43%. With `CC(=O)c1c(C)[nH]c(C(=O)OCC(=O)Nc2sc3c(c2C#N)CCCC3)c1C` the figure was 8.8%; with `COc1ccc(NC(=O)C2C3CCC(O3)C2C(=O)O)cc1OC` (configuration not stated), 71.5% (active); with `CC(C(=O)Nc1ccc(S(=O)(=O)N2CCCC2)cc1)N(C)Cc1ccc(F)cc1` (configuration not stated), -3.95%. With `O=C1N=C2SCCN2/C1=C\c1c(Cl)cccc1Cl`, the inhibition was 15.4% (active).

In the case of `Cc1cccc2cc(CN(Cc3ccc4c(c3)OCO4)Cc3nnnn3C3CCCC3)c(=O)[nH]c12`, the inhibition is -2.51%. In the case of `CC(NCc1ccccc1OC1CCCC1)c1ccccc1` (configuration not stated), the inhibition is -3.47%. For the compound `Cc1ccc(CNC(=O)CCN2C(=O)[C@@H]3Cc4ccccc4CN3C2=O)cc1`, the inhibition is 3.38%. To `CC(=O)c1ccc(N2CCN(S(=O)(=O)c3c(C)[nH]c(=O)[nH]c3=O)CC2)cc1` belongs -4.3%; to `CCCCN(C)CCCNC(=O)c1cc(-c2cccs2)nc2ccccc12`, 1.01%. With `FC(F)(F)c1nc(-c2ccccc2)ncc1-c1nnnn1-c1ccccc1` the figure was 0.75%. To `CN1CCN(CCCNC(=O)c2ccc(/C=C3\Oc4ccccc4N(Cc4ccc(Cl)cc4)C3=O)cc2)CC1` belongs 25.6% (active).

With `O=C(Nc1ccc2ccccc2c1)Nc1ccc2snnc2c1`, the inhibition was 13.3%.

As for `Cc1nn(C)c(Oc2ccc(Cl)cc2)c1C=O`, the inhibition was -4.58%. Consider `COc1ccc(CN2CCNC(=O)C2CC(=O)NCc2cn[nH]c2-c2ccccc2)c(F)c1` (configuration not stated), for which the inhibition is 3.63%. Regarding `O=C(COC(=O)Cc1ccccc1F)NNC(=O)c1ccc(Cl)cc1`, the inhibition is -4.59%. With `COCCN(CCOC)S(=O)(=O)c1ccc(C(=O)Nc2nc3c(s2)CCc2ccccc2-3)cc1` the figure was 22.6% (active); with `C=CCSc1nnc(N2C(=O)C(O)=C(C(=O)c3ccco3)C2c2ccc(F)cc2)s1` (configuration not stated), 10.6%; with `CCn1cc(CNC(=O)c2cc([N+](=O)[O-])c(C)c([N+](=O)[O-])c2)cn1`, -2.81%. In the case of `N#CC1=C(N)Oc2c(sc3ccccc23)C1c1ccco1` (configuration not stated), the inhibition was 15.7% (active). To `C=CCn1c(N)cc(=O)nc1SCC(=O)Nc1cccc2ccccc12` belongs 2.61%; to `CCO/N=C(/C)c1c(O)cc(-c2ccccc2)n(-c2ccccc2)c1=O`, -2.6%; to `Cc1ccc(C2Nc3cccc4cccc(c34)N2)cc1`, 1.42%. To `Oc1c(CN2CCN(c3ccc(F)cc3)CC2)cc(Cl)c2cccnc12` belongs 35.2% (active).

In the case of `Fc1ccc(/C=N/n2c(COc3ccccc3)n[nH]c2=S)cc1`, the inhibition was 1.88%. With `O=C(/C=C/c1ccco1)Nc1ccc(Oc2ccccc2)cc1` the figure was 3.61%; with `COCCCn1c(SCC(=O)Nc2oc(C)c3c(C)n[nH]c(=O)c23)nc2sc3c(c2c1=O)CCC3`, -2.04%; with `Cc1ccc(N2NC(=O)/C(=C/C=C/c3ccco3)C2=O)cc1C`, 1.04%. To `CC(C)c1nnc(NC(=O)CCC(=O)N2CCN(c3cccc(Cl)c3)CC2)s1` belongs -3.62%; to `CSC1=NCCN1C(=O)Cc1cccc2ccccc12`, -1.43%. For the compound `Oc1c(C(c2ccccn2)N2CCOCC2)ccc2cccnc12` (configuration not stated), the inhibition was 78.5% (active). With `O=C(CN1C(=O)C2C3C=CC(C3)C2C1=O)NCC1COc2ccccc2O1` (configuration not stated) the figure was 0.06%; with `Cc1ccc2nc(N(CCN(C)C)C(=O)C3=COCCO3)sc2c1`, -4.21%; with `CCN(CC)CCNC(=O)c1ccc(NC(=O)c2cc(-c3ccncc3)nc3ccccc23)cc1`, -7.72%. Turning to `O=C(CCCN1C(=O)/C(=C/c2ccccc2)SC1=S)Nc1ccc(O)cc1`, the inhibition was 1.67%.

In the case of `CCN(CC(=O)Nc1ccc(NC(C)=O)cc1)C(=O)CSC(=S)N1CCCC1`, the inhibition was -1.09%.
